Rows were chosen to be rich in hits. Some 6% of all compounds tested hit in one or more screens of this group.
D3 ag: activates the human D3 dopamine receptor; D3R DiscoveRx beta-arrestin cells, luminescence, 90 min; max activation, %; 0.58% of 410,000 active; AID 652048; in the data active = max activation above about 30%; note: 0% is about no effect
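Agonist mode: compounds and dopamine controls were applied to plated cells for 90 min at 37 degrees C after an overnight attachment at 1500 cells/well. Luminescent read-out followed 30 - 60 minutes at room temperature with DiscoveRx detection reagent.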
D1 agonist: human D1 receptor agonism | 1% of 360,000 active | activation, % at 2 µM | HEK293 T-REx D1 cells, calcium flux, agonist mode; in the data active = activation above about 30%; note: 0% is about no effect
Target sequence (P21728 whole entry, looked up): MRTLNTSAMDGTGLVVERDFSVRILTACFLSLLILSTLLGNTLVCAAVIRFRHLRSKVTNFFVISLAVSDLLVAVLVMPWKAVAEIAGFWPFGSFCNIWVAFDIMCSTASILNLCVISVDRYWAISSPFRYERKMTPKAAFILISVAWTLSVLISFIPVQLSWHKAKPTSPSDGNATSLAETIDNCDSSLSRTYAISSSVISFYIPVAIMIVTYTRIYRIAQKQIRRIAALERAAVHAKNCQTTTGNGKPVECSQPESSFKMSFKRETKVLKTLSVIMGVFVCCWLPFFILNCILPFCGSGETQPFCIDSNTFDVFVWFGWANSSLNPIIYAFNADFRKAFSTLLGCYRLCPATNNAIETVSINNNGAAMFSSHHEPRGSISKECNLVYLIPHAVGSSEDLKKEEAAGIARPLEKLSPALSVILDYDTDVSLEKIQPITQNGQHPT
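Tetracycline-induced HEK293 TREx D1 cells, force-coupled to calcium signalling, were dye-loaded with a no-wash calcium kit. Compound was pin-added after a 10 s baseline. Fluorescence was read kinetically at 1 cycle/s for 180 s, with calcium rises flagged as agonism.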
D1 PAM: potentiators of human D1 dopamine receptor; AID 504651; potentiation, % at 10 µM; P21728; 0.036% of 360,000 active; HEK293 TREx D1 cells, calcium flux, dopamine EC20 potentiation; in the data active = potentiation above about 30%; note: 0% is about no effect
D1 antag: human D1 dopamine receptor antagonism; P21728; HEK293 TREx D1 cells, calcium flux, dopamine EC80; hits give low values; activity change, negative = inhibition, % at 10 µM; 3.2% of 360,000 active; AID 504652; in the data active = activity change below about -30%; note: % is set by controls: 0 for no effect and ±100 for the full control effect
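HEK293 T-REx cells expressing inducible, force-coupled D1 receptor; no-wash Ca dye, 30–90 min RT. Cmpd → 180 s read at 1 Hz → EC80 DA → 180 s read.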
D3 antag: blocks the human D3 dopamine receptor. P35462. D3R cells, DiscoveRx beta-arrestin luminescence, antagonist mode; hits give low values. 2.5% of 360,000 active. max response, negative = inhibition, %. AID 652054; in the data active = max response below about -50%; inconclusive = no clear call, values can overlap the other calls; note: % is set by controls: 0 for no effect and ±100 for the full control effect
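Cells plated overnight at 1500 cells/well, then exposed to library compounds with dopamine controls for 90 minutes at 37 degrees C. DiscoveRx reagent added for 30–60 minutes at room temperature; luminescence read, quantitative HTS format.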
The depositor's hits bear a star; ? = inconclusive; . = no result shown.

SMILES	D3 ag	D1 agonist	D1 PAM	D1 antag	D3 antag
COc1ccc(-c2cc(C(F)(F)F)nc(N3CCCCCC3)n2)cc1	-6	1	8	11	-16
COc1ccc(CNC(=O)c2cc(C)nc3ccccc23)cc1OC	8	2	-7	-13	-2
CCCc1cc(=O)n2[nH]c(NCc3cccs3)nc2n1	-3	6	2	-37*	12
COC(=O)CC1c2ccccc2S(=O)(=O)N1Cc1ccccc1 (configuration not stated)	3	-1	-8	2	2
COc1cc(OC)c(NS(=O)(=O)c2cc3c(cc2C)N(C(C)=O)CCO3)cc1Cl	-7	1	-2	-9	.
CCOC(=O)N1CCc2c(sc3c2c(=O)n(Cc2ccccc2)c(=O)n3CC(=O)Nc2ccc(C)c(C)c2)C1	2	1	0	-6	.
CC(C)(CO)NC12CC3CC(CC(C3)C1)C2	1	3	-1	-10	-14
COc1ccc(C)cc1NC(=O)Cn1c(=O)n(Cc2nc(C)no2)c(=O)c2ccccc21	-15	0	0	9	.
CCOC(=O)c1cc2c(=O)n3ccccc3nc2n(CC(C)C)c1=NC(=O)COc1ccc(Cl)cc1	-13	-1	0	-39*	.
COc1cc2c(cc1OC)C(c1ccc(Cl)cc1)N(c1cccc(C#N)c1)C(=O)C2 (configuration not stated)	-13	-1	1	2	.
CC(C)NCCCCOc1cccc(Br)c1	-38	10	-2	2	?
COc1ccc(S(=O)(=O)NCc2cccnc2)cc1	-7	2	-3	11	-21
CC(C)(C)C(=O)N1CCN(c2ccc(Cl)cc2[N+](=O)[O-])CC1	0	4	-2	-7	4
CCCS(=O)(=O)N1CCN(Cc2ccccc2OCC)CC1	-5	5	2	0	?
C=CCc1ccc(OCCCCNC2CCCC2)c(OC)c1	-20	3	-5	1	-69*
COC(=O)c1ccccc1NC(=O)c1ccco1	-2	1	-5	-34*	-11
CC(C)c1nc2oc3ccccc3c(=O)c2c(=O)n1-c1ccccc1	14	54*	9	2	13
O=C(CSc1nc(-c2ccc(F)cc2)cc(C(F)(F)F)n1)NCCc1ccccc1	-9	44*	-4	-8	.
Clc1ccccc1-c1ccc2ncnc(NCc3cccs3)c2c1	.	15	-9	-42*	.
Fc1c(F)c(C(F)(F)F)c(F)c(F)c1N/N=C\c1cccs1	3	12	-4	-34*	22
O=C(CCN1C(=O)c2ccccc2S1(=O)=O)Nc1ccc(Cl)cc1	-6	5	-2	-52*	1
OCCNCCCCOc1ccc(OCc2ccccc2)cc1	10	46*	-14	-31*	41
CCc1ccccc1NC(=S)N(CCCN(C)C)Cc1cc2cc3c(cc2[nH]c1=O)OCO3	2	1	0	4	1
COC(=O)c1cccc(NS(=O)(=O)c2cccs2)c1C	-10	1	-3	0	9
Cn1c(=O)n(-c2ccc3c(c2)OCO3)c2nc(-c3ccccc3)nc(C(N)=O)c21	-9	4	-2	-3	.
SMILES	D3 ag	D1 agonist	D1 PAM	D1 antag	D3 antag
COc1ccc(C(CNC(=O)c2cc3c(s2)CCC(C)C3)N2CCOCC2)cc1 (configuration not stated)	-28	1	-2	-23	-103*
COc1ccc(Cn2c(=O)n(-c3ccc(F)c(Cl)c3)c(=O)c3c2c2cc(OC)ccc2n3C)cc1	1	2	-2	5	.
Cc1ccc(C(=O)C(C)Oc2cccc(NC(=O)c3ccco3)c2)cc1 (configuration not stated)	0	42*	-3	-2	6
CN1c2ccc([N+](=O)[O-])cc2N(C)C1(C)c1ccccc1 (configuration not stated)	-20	10	-3	-15	-62*
COc1ccc(Cl)cc1NC(=O)N1CCN(C2CCCCC2)CC1	-44	3	4	0	-57*
Cc1cccc(C)c1C(O)c1ncc(-c2ccc(Cl)cc2)[nH]1 (configuration not stated)	2	.	.	.	7
COc1ccc(N=Cc2cc(Cc3ccccc3Cl)cc([N+](=O)[O-])c2O)cc1OC	-15	4	-10	29	-96*
CCOc1ccc(C2=Nn3c(nnc3-c3ccco3)SC2)cc1	1	1	-4	-31*	-23
COc1ccccc1CCC(=O)Nc1ccc(OC)c(S(=O)(=O)N2CCCCC2)c1	13	6	.	-4	-9
Cc1ccccc1CN1CCN(CCCc2ccccc2)C(CCO)C1 (configuration not stated)	-23	12	-8	2	-78*
CC(C)N1CCc2c(sc(NC(=O)c3cc(-c4cccs4)nc4ccccc34)c2C(N)=O)C1	2	83*	-4	0	23
O/N=C/c1ccc2ccccc2n1	16	0	-2	0	10
CC(CN1CCOCC1)OC(=O)/C=C/c1ccccc1 (configuration not stated)	-10	2	-2	.	-20
Cc1ccc(C)c(N2CCN(C(=O)c3cccn3-c3nnc(N4CCCCC4)s3)CC2)c1	-4	2	-1	16	.
CCCNC(=O)C1CCN(S(=O)(=O)c2ccc3c(c2)CCCN3C(C)=O)CC1	9	1	-6	1	.
CS(=O)(=O)Nc1cccc(C(=O)OCCCOc2ccc(F)cc2)c1	74*	4	-8	-2	3
Cc1cc(NC(=O)c2ccc3c(c2)OCO3)ccc1NC(=O)c1ccccc1	-9	4	-6	-15	0
N#Cc1c[nH]n2c(NC3CCCCC3)c(-c3ccccc3F)nc12	-8	1	-4	7	.
CC(C)(c1ccccc1)c1ccc(OCCCNCCO)cc1	-3	21	3	5	-75*
CSc1ccccc1C(=O)C1CCCN(Cc2cnn(-c3ccccc3)c2)C1 (configuration not stated)	-17	8	-2	2	-76*
N#Cc1ccc2c(c1)C[C@]1(CCCCN3C(=O)c4ccccc4C3=O)Oc3c(c(=O)oc4ccccc34)C2O1	.	1	-1	7	.
CC(=O)Nc1ccc(NC(=O)CSc2nnc(-c3ccccc3)n2Cc2ccc3c(c2)OCO3)cc1	-1	1	-6	1	-103*
O=C(N/N=C/c1ccco1)c1cc(-c2ccc(Br)s2)[nH]n1	-5	1	-7	-1	0
COc1cccc(/C=N/NC(=O)c2[nH]c(C)c(C(=O)N/N=C/c3cccc(OC)c3)c2C)c1	-25	2	-13	-41*	-18
O=C(COC(=O)/C=C/c1ccc(F)cc1)Nc1ccc2[nH]c(=O)[nH]c2c1	-1	3	-12	-13	13
O=C(Nc1ccccc1C(=O)N1CCCCCC1)c1ccccc1	-4	3	5	12	-8
